PubChem BioAssay
Where “and” joins values, the source holds several entries; their conditions need not be identical. Equal entries are not always repeated. Inconclusive results are not listed. For part of these data: Entries with a potency or affinity are not part of this list. Calls of active or inactive are those of the source. Unless noted, the rule behind the calls is not given here.

Legend:
[1] = circadian clock period modulators, cell-based, LOPAC library, luminescence reporter (AID 2774); details: circadian reporter cells, at 7 µM, actives lie on both sides;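 note: values are relative to mean of DMSO wells on each plate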
[2] = test system: Hepatitis C virus NS3 helicase; test: HCV NS3 helicase inhibitors, primary screen, biochemical, fluorescence polarization, LOPAC1280 library (AID 687035; in the data active = inhibition above about 37%); details: Purified HCV NS3 helicase, Cy5-dT15 ssDNA binding fluorescence polarization; stronger effect = higher value; concentration not given here
[3] = Cy5 fluorescence quenching or enhancement artefacts, artefact control for HCV NS3 helicase inhibitor project, biochemical, LOPAC1280 (AID 687037); details: Cy5-DNA-NS3h complex fluorescence interference counterscreen
[4] = test system: Aerobactin synthetase IucA (Klebsiella pneumoniae); test: IucA aerobactin synthetase inhibitors, biochemical, Tocris library, absorbance (AID 1345561); details: purified IucA enzyme assay, absorbance (OD) read-out; stronger effect = lower value;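 tested at 8 µM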;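 note: 100% = enzyme without compound and 0% = no enzyme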
[5] = test system: Aerobactin synthetase IucA (Klebsiella pneumoniae, hypervirulent); test: IucA enzyme inhibition, biochemical, LOPAC library, absorbance readout (AID 1346212); details: IucA enzyme assay, absorbance (OD) readout; stronger effect = lower value;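 tested at 8 µM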;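 note: 100% = no compound wells and 0% = no enzyme wells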
[6] = growth inhibition of DIPG glioma cells, dose response, cell-based, SU-DIPG-XVII, MIPE5.0, CellTiter-Glo, qHTS (AID 1347060; cut-off not given, nearly all actives have AC50 up to about 26 µM); details: SU-DIPG-XVII viability, CellTiter-Glo ATP luminescence
[7] = growth inhibition of DIPG glioma cells, dose response, cell-based, JHH-DIPG-1, MIPE4.0, CellTiter-Glo, qHTS (AID 1347062; cut-off not given, nearly all actives have AC50 up to about 27 µM); details: JHH-DIPG-1 viability, CellTiter-Glo ATP luminescence
[8] = growth inhibition of DIPG glioma cells, dose response, cell-based, SU-DIPG-XIII, MIPE5.0, CellTiter-Glo, qHTS (AID 1347064; cut-off not given, nearly all actives have AC50 up to about 23 µM); details: SU-DIPG-XIII viability, CellTiter-Glo ATP luminescence
[9] = viability loss in pontine glioma line – cell-based, SU-DIPG-XXV, MIPE5.0, CellTiter-Glo, qHTS, dose response (AID 1347065; cut-off not given, nearly all actives have AC50 up to about 26 µM;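 note: cells exposed to compound for 48 hours before ATP readout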); details: CellTiter-Glo ATP luminescence
[10] = SU-DIPG-VI glioma cell viability, MIPE4.0 library, CellTiter-Glo luminescence, qHTS (AID 1347066; cut-off not given, nearly all actives have AC50 up to about 30 µM;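 note: cells exposed to compound for 48 hours before readout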); details: CellTiter-Glo ATP luminescence
[11] = JHH-DIPG-1 glioma cell viability, MIPE5.0 library, CellTiter-Glo luminescence, qHTS (AID 1347067; cut-off not given, nearly all actives have AC50 up to about 26 µM;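 note: cells exposed to compound for 48 hours before readout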); details: JHH-DIPG-1 glioma viability, CellTiter-Glo ATP luminescence
[12] = SU-DIPG-XXV glioma cell viability, MIPE5.0 library, qHTS (AID 1347068; cut-off not given, nearly all actives have IC50 up to about 30 µM)
[13] = sensitizers of A549 cells to miR-34 induction, primary screen, imaging, A549 dox-inducible miR-34, nuclei and caspase counts (AID 1347080;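 active = compounds whose cell count with miR-34 switched on is under 0.7 times the count with it off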); details: A549 miR-34 inducible, Hoechst nuclei count, 48 h
[14] = inhibitors of Cryptococcus chitosan production, flow cytometry, Cibacron Brilliant Red staining (AID 1347148); details: Cryptococcus neoformans chitosan, stronger effect = lower value; at 10 µM unless noted;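 note: compound exposure lasted three days at 37 degrees C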
[15] = phospholipid biosynthesis inhibitors in animal cells, primary screen, cell-based, LOPAC library, screen 4 (AID 1347384); details: phospholipid biosynthesis inhibition screen, at 10 µM
[16] = viability rescue of complex I mutant cybrids, primary screen, cell-based, galactose medium, ATP luminescence (AID 1645843;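 active = z-score of at least 1.8 in each of two replicates, scored against plate mean and spread of sample wells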;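 note: positive z means more ATP and so rescue of galactose-driven cybrid death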); details: complex I mutant cybrid cells, 72 h, stronger effect = higher value
[17] = polyglutamine-triggered caspase-3 activation inhibitors, cell-based (AID 1583); details: polyglutamine-induced caspase-3 activation, cell assay; stronger effect = higher value;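 tested at 10 µM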
[18] = suppressors of polyQ aggregation in yeast, 75Q-TubU reporter (AID 1593); details: Yeast 75Q polyglutamine aggregation reporter
[19] = rescue of polyQ-huntingtin neuronal dysfunction in worms, whole organism, C. elegans mechanosensory neurons, N-terminal huntingtin (AID 1599); details: touch response, stronger effect = higher value
[20] = inhibitors of mitochondrial cytochrome c release, biochemical, purified mitochondria (AID 1603); details: stronger effect = lower value;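 note: mouse liver mitochondria challenged with calcium chloride; signal normalized to the plate average as 100%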
[21] = inhibitors of polyQ protein aggregation (AID 1604); details: polyglutamine-induced protein aggregation inhibition assay; stronger effect = higher value; tested at 2.5 µM
[22] = enhancers of glutamate uptake in motor neurons, MN-1 cell line (AID 1612); details: MN-1 motor neuron cells, stronger effect = higher value;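 note: tested at 1 µM final; 0% = mean of DMSO vehicle wells on each plate; positive means more glutamate uptake than control and negative means less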
[23] = reducers of polyQ inclusions in PC12 cells, cell-based, NGF-treated PC12, GFPQ80 (AID 1614); details: PC12 NGF-treated GFP-polyQ80 inclusion reduction;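 note: lower means fewer inclusions and 0 means no inclusions at all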
[24] = suppressors of polyglutamine aggregation in yeast, 75Q-TubH (AID 1616); details: S. cerevisiae 75Q-TubH polyglutamine aggregation suppression; stronger effect = higher value
[25] = liver-stage malaria parasite growth inhibition, primary screen, cell-based, HepG2, luciferase luminescence, HepG2 viability (AID 624349; in the data active = parasite load remaining mostly below about 12%, no sharp cut-off; inactive = mostly above about 10%;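 note: 100% = mean of DMSO negative control wells on the same plate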); details: P. berghei liver stage in HepG2, luciferase luminescence, concentration not given here; parasite load remaining: stronger effect = lower value; viability: measured here: HepG2 viability without parasites
[26] = differential killing of epithelial or mesenchymal cells, primary screen, imaging, PC-3E GFP, TEM4-18 mCherry, co-culture (AID 1345086;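 active = compounds killing one labelled cell type while sparing the other, by normalised counts and ratio limits, not self-fluorescent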;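 note: cells exposed to compound for 72 h before imaging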;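 for red/green cell ratio (normalised): normalised mesenchymal count divided by normalised epithelial count so high means epithelial killing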); details: imaging cell counts, at 1 µM
[27] = measured here: relative caspase fold change +Dox/-Dox
[28] = measured here: total cells with miR-34 induction, stronger effect = lower value
[29] = measured here: total cells without miR-34 induction
[30] = stronger effect = lower value, cell number ratio, induced over uninduced

Question: For `COC(=O)[C@@H](N)CCCN=C(N)N[N+](=O)[O-]`, which period change [1] is on record?
Answer: -0.07 h (inactive)

Question: What about the inhibition [2] of the same compound?
Answer: -2% (inactive)

Question: What about the fluorescence ratio (interference) [3] of the same compound?
Answer: 1 (inactive)

Question: And the remaining activity [4]?
Answer: 81.5% (inactive)

Question: And the remaining activity [5]?
Answer: 117% (inactive)

Question: And the outcome [6]?
Answer: inactive

Question: What about the outcome [7] of the same compound?
Answer: inactive

Question: And the outcome [8]?
Answer: inactive

Question: And the outcome [9]?
Answer: inactive

Question: What about the outcome [10] of the same compound?
Answer: inactive

Question: And the outcome [11]?
Answer: inactive

Question: What about the outcome [12] of the same compound?
Answer: inactive

Question: What about the fold change ([13]; stronger effect = lower value) of the same compound?
Answer: 1.06 (inactive) and 1.11 (inactive) and 0.952 (inactive)

Question: And the fold change [13, 27]?
Answer: 1.8 and 0.812 and 0.955

Question: And the cell count [13, 28]?
Answer: 11200 and 5930 and 8740

Question: And the cell count [13, 29]?
Answer: 10600 and 5320 and 9180

Question: What about the fold fluorescence [14] of the same compound?
Answer: 4.22 [at 214.4 µM] (inactive)

Question: What about the outcome [15] of the same compound?
Answer: inactive

Question: And the z-score [16]?
Answer: 0.23 (inactive) and 0.29 (inactive)

Question: With `O=C1CN=C(c2ccccc2Cl)c2cc([N+](=O)[O-])ccc2N1` as the compound, how does the inhibition [17] read?
Answer: 12.9%

Question: And the score [18]?
Answer: 0.89

Question: What about the rescue above control [19] of the same compound?
Answer: -2.29

Question: What about the cytochrome c release ratio [20] of the same compound?
Answer: 0.98

Question: And the inhibition of aggregation [21]?
Answer: 52.4%

Question: And the glutamate uptake change [22]?
Answer: -25.1%

Question: And the inclusion score [23]?
Answer: 2

Question: And the aggregation suppression score [24]?
Answer: 0.77

Question: And the parasite load remaining [25]?
Answer: 52.7% (inactive)

Question: What about the viability [25] of the same compound?
Answer: 99.8%

Question: What about the red/green cell ratio (normalised) ([26]; actives lie on both sides) of the same compound?
Answer: 1.15 (inactive)

Question: And the normalised cell number ([26]; measured here: epithelial PC-3E GFP cell survival)?
Answer: 0.93

Question: What about the normalised cell number ([26]; measured here: mesenchymal TEM4-18 mCherry cell survival) of the same compound?
Answer: 1.07

Question: And the fold change ([13]; stronger effect = lower value)?
Answer: 0.845 (inactive)

Question: What about the fold change [13, 27] of the same compound?
Answer: 3.3

Question: What about the cell count [13, 28] of the same compound?
Answer: 10900

Question: And the cell count [13, 29]?
Answer: 12900

Question: Which remaining activity [4] does the source give for `Oc1ccc2c3c1O[C@H]1c4c(c5ccccc5n4Cc4ccccc4)C[C@@]4(O)C(C2)N(CC2CC2)CC[C@]314` here?
Answer: 94.5% (inactive)

Question: What about the fold change ([13]; stronger effect = lower value) of the same compound?
Answer: 0.935 (inactive)

Question: What about the fold change [13, 27] of the same compound?
Answer: 1.27

Question: And the cell count [13, 28]?
Answer: 2600

Question: What about the cell count [13, 29] of the same compound?
Answer: 2780

Question: And the z-score [16]?
Answer: -1.2 (inactive)

Question: For `O=C(O)C1=CCCN(CCOC(c2ccc(C(F)(F)F)cc2)c2ccc(C(F)(F)F)cc2)C1`, which remaining activity [4] is on record?
Answer: 122% (inactive)

Question: And the outcome [6]?
Answer: inactive

Question: And the outcome [11]?
Answer: inactive

Question: What about the outcome [12] of the same compound?
Answer: inactive

Question: And the fold change [13, 30]?
Answer: 0.921 (inactive)

Question: And the fold change [13, 27]?
Answer: 0.739

Question: And the cell count [13, 28]?
Answer: 8210

Question: What about the cell count [13, 29] of the same compound?
Answer: 8910

Question: And the z-score [16]?
Answer: 5.47 (active)

Question: For `N[C@@H](Cn1oc(=O)[nH]c1=O)C(=O)O`, which inhibition [2] is on record?
Answer: -2% (inactive)

Question: What about the fluorescence ratio (interference) [3] of the same compound?
Answer: 1 (inactive)

Question: And the remaining activity [4]?
Answer: 106% (inactive)

Question: And the remaining activity [5]?
Answer: 109% (inactive)

Question: And the fold change [13, 30]?
Answer: 0.917 (inactive)

Question: And the fold change [13, 27]?
Answer: 0.755

Question: What about the cell count [13, 28] of the same compound?
Answer: 8070

Question: What about the cell count [13, 29] of the same compound?
Answer: 8800

Question: And the outcome [15]?
Answer: inactive

Question: What about the z-score [16] of the same compound?
Answer: -0.215 (inactive)

Question: With `CCCN(CCC)C1CCc2cccc(O)c2C1` (stereo unspecified) as the compound, how does the period change [1] read?
Answer: -0.07 h (inactive)

Question: What about the inhibition [2] of the same compound?
Answer: 2% (inactive)

Question: What about the fluorescence ratio (interference) [3] of the same compound?
Answer: 1 (inactive)

Question: What about the remaining activity [4] of the same compound?
Answer: 106% (inactive)

Question: And the fold change ([13]; stronger effect = lower value)?
Answer: 0.975 (inactive) and 0.957 (inactive)

Question: And the fold change [13, 27]?
Answer: 0.862 and 0.742

Question: What about the cell count [13, 28] of the same compound?
Answer: 10400 and 8490

Question: What about the cell count [13, 29] of the same compound?
Answer: 10700 and 8870

Question: And the outcome [15]?
Answer: inactive

Question: And the z-score [16]?
Answer: 0.025 (inactive) and -0.42 (inactive)

Question: For `COc1ccc(CNC(=O)/C=C/c2ccc3[nH]cc(CCN(C)C)c3c2)cc1`, which period change [1] is on record?
Answer: 0.1 h (inactive)

Question: What about the inhibition [2] of the same compound?
Answer: -1% (inactive)

Question: What about the fluorescence ratio (interference) [3] of the same compound?
Answer: 1 (inactive)

Question: What about the remaining activity [4] of the same compound?
Answer: 97.5% (inactive)

Question: And the remaining activity [5]?
Answer: 111% (inactive)

Question: And the fold change ([13]; stronger effect = lower value)?
Answer: 1.08 (inactive) and 0.935 (inactive)

Question: And the fold change [13, 27]?
Answer: 1.56 and 0.859

Question: What about the cell count [13, 28] of the same compound?
Answer: 9510 and 8680

Question: What about the cell count [13, 29] of the same compound?
Answer: 8780 and 9280

Question: And the z-score [16]?
Answer: -0.155 (inactive) and -0.415 (inactive)
